# Data reported in ChEMBL document CHEMBL4513146, “CO-ADD screening of Karazin Kharkiv National University (Ukraine) compounds”.
# Entries with a potency or affinity are not part of this list.
# Experiments:
# Klebsiella pneumoniae = conditions: Concentration 32 ug.mL-1;; ASSAY_TEST Inhibition of Bacterial Growth; detection method Absorption (OD600); MEDIA CAMHB; plate type 384well; NBS; CORNING #3640; time 18 hr
# Candida albicans = conditions: Concentration 32 ug.mL-1; ASSAY_TEST Inhibition of Fungal Growth; detection method Absorption (OD530)
# Cryptococcus neoformans = conditions: Concentration 32 ug.mL-1; ASSAY_TEST Inhibition of Fungal Growth; detection method Resazurin; Absorption (OD600-OD570); plate type 384well; NBS; CORNING #3640
SMILES,Inhibition (Klebsiella pneumoniae) [%],Inhibition (Candida albicans) [%],Inhibition (Cryptococcus neoformans) [%]
CCc1nnc2c(S(=O)(=O)N(Cc3ccccc3F)c3ccc(F)cc3)cccn12,2.68,1.99,-5.43
COc1ccc(NC(=O)Cn2nc3ccc(SCc4ccc(Cl)cc4)nn3c2=O)cc1,1.71,48.76,-13.57
CCOC(=O)c1ccc(NC(=O)Cn2nc3c(Oc4ccccc4)nccn3c2=O)cc1,1.59,-0.16,-7.75
COc1ccc(-c2nc(CSc3nc4ccccc4n4c(C(C)C)nnc34)c(C)o2)cc1OC,-2.06,3.02,-7.98
N#Cc1cccc(NC(=O)CSc2nnc3c4cc(-c5ccccc5)nn4ccn23)c1,9.61,7.44,-14.96
COc1ccccc1-n1ccn2c(SCc3cc(C)ccc3C)nnc2c1=O,16.48,0.1,-7.82
Cc1ccccc1Oc1nc2ccccc2n2c(=O)n(CC(=O)NCc3ccc4c(c3)OCO4)nc12,17.68,19.82,-16.39
CCc1nnc2ccc(S(=O)(=O)N(Cc3ccc(OC)cc3)c3ccc(F)cc3)cn12,10.6,0.7,-9.28
CCCCc1ccc(NC(=O)CSc2nc3ccccc3n3c(CC)nnc23)cc1,13.43,1.28,-16.72
CC(C)Cn1c(=O)c2sccc2n2c(=O)n(Cc3ccc(N4CCCC4=O)cc3)nc12,9.72,1.08,-27.68
Cc1nnc2c(SCC(=O)Nc3ccc(Br)cc3F)nc3ccccc3n12,10.56,0.1,-6.82
O=c1c2nn(Cc3ccccc3F)c(=O)n2ccn1-c1ccccc1,4.89,1.22,-10.1
CCCCc1ccc(NC(=O)Cn2nc3c(Sc4ccccc4CC)nccn3c2=O)cc1,-8.8,24.82,-8.24
Cc1ccc(NC(=O)Cn2nc3ccc(SC(C)(C)C)nn3c2=O)c(C)c1,14.3,1.14,-21.84
Cc1cccc(NC(=O)Cn2nc3c(SCc4ccc(Cl)cc4)nccn3c2=O)c1C,15.65,5.99,-31.05
O=S(=O)(c1ccc2nncn2c1)N(Cc1ccc(Cl)cc1)c1ccc2c(c1)OCO2,8.29,2.29,-11.3
CCN(C(=O)CSc1nnc2c3cc(-c4ccc(OC)cc4)nn3ccn12)c1ccccc1,4.95,2.01,-1.74
CCc1nnc2ccc(S(=O)(=O)N(Cc3ccc(F)cc3)c3ccccc3)cn12,-0.12,-0.14,-7.1
Cc1ccc(Sc2nccn3c(=O)n(CC(=O)Nc4cccc(Br)c4)nc23)c(C)c1,7.97,8.72,-18.33
O=C(CSc1nnc2c3cc(-c4ccc(F)cc4)nn3ccn12)NCc1ccccc1,0.49,0.97,-18.29
CCCCN(C)c1ccc2nnc(CCc3nc(-c4cc(OC)cc(OC)c4)no3)n2n1,6.4,9.61,-5.17

SMILES,Inhibition (Klebsiella pneumoniae) [%],Inhibition (Candida albicans) [%],Inhibition (Cryptococcus neoformans) [%]
CCc1nnc2ccc(S(=O)(=O)N(Cc3ccc(OC)cc3)c3cccc(F)c3)cn12,4.14,4.82,-8.59
Cc1cccc(NC(=O)Cn2nc3ccc(-c4ccccc4)nn3c2=O)c1,6.7,4.41,-14.95
COc1cccc(CN(c2ccccc2)S(=O)(=O)c2ccc3nncn3c2)c1,0.32,2.69,-7.16
COc1ccc(NC(=O)c2ccc3nn(CC(=O)Nc4ccc(C(C)C)cc4)c(=O)n3c2)cc1,5.27,10.58,-13.36
O=C(CSc1nnc2c(=O)n(-c3ccc(F)cc3)ccn12)c1ccccc1Cl,14.55,8.47,-13.46
O=C(Cn1nc2c(N3CCOCC3)nccn2c1=O)Nc1ccc2c(c1)OCO2,20.48,1.5,-14.42
CCOc1ccc(-n2ccn3c(SCC(=O)Nc4ccc(C)cc4)nnc3c2=O)cc1,16.35,4.07,-19.05
COc1cc(NC(=O)C(C)Sc2nnc3c(=O)n(-c4ccc(C)c(C)c4)ccn23)cc(OC)c1 (stereo not drawn),1.23,2.85,-8.2
Cc1cccc(Sc2nccn3c(=O)n(CC(=O)N4CCN(c5ccc(F)cc5)CC4)nc23)c1,-8.7,3.19,-30.97
NC(=O)Cn1nc2n(CCC(=O)NC3CCCCC3)c(=O)c3ccccc3n2c1=O,14.53,0.47,-26.54
COc1cccc(-n2ccn3c(SCC(=O)Nc4ccccc4Cl)nnc3c2=O)c1,9.92,1.92,-13.6
COc1ccc(-c2cc3c4nn(CC(=O)Nc5ccc(OC)c(OC)c5)c(=O)n4ccn3n2)cc1,11.9,-0.77,-19.32
O=C(CSc1nnc2c(=O)n(-c3ccccc3)ccn12)Nc1cccc(F)c1,2,7.33,-21.7
Cc1ccc(Cn2nc3c(=O)n(-c4ccc(C)c(C)c4)ccn3c2=O)cc1,14.01,3.7,-17.46
COc1ccc(CNC(=O)CSc2nnc3c4cc(-c5ccccc5)nn4ccn23)cc1,15.76,0.38,-28.39
CCc1ccc(N(Cc2ccc(F)cc2)S(=O)(=O)c2cccn3c(C)nnc23)cc1,-1.65,6.88,-7.64
Cc1ccc(-c2cc3c4nn(CC(=O)Nc5ccc(Cl)cc5)c(=O)n4ccn3n2)cc1C,-7.29,11.19,-17.93
Cc1ccc(CN(c2ccc(C(C)C)cc2)S(=O)(=O)c2cccn3cnnc23)cc1,23.96,3.57,-16.89
Cc1nnc2ccc(S(=O)(=O)N(Cc3cc(F)cc(F)c3)c3ccccc3)cn12,7.27,2.01,-9.38
O=c1c2nn(Cc3c(F)cccc3Cl)c(=O)n2ccn1-c1ccccc1,15.43,1.25,-4.81
Cc1ccc(-c2ccc3nn(CC(=O)Nc4ccc(Cl)cc4)c(=O)n3n2)cc1C,17.23,0.13,-13.82

SMILES,Inhibition (Klebsiella pneumoniae) [%],Inhibition (Candida albicans) [%],Inhibition (Cryptococcus neoformans) [%]
COc1ccc(NC(=O)C(C)Sc2nnc3c(=O)n(-c4ccccc4)ccn23)cc1 (stereo not drawn),12.19,1.79,-7.55
CCCCNC(=O)Cn1nc2n(Cc3ccco3)c(=O)c3sccc3n2c1=O,5.33,0.44,-11.54
CC(C)CCNC(=O)CSc1nnc2c3cc(-c4ccccc4)nn3ccn12,15.29,4.42,-17.81
CCc1ccc(NC(=O)Cn2nc3ccc(SC4CCCCC4)nn3c2=O)cc1,3.55,2.46,-12.68
COc1cccc(-n2ccn3c(SCC(=O)c4ccc(F)cc4)nnc3c2=O)c1,12.25,2.59,-11.08
CC(C)(C)S(=O)(=O)c1ccc2nn(CC(=O)Nc3ccc4c(c3)OCO4)c(=O)n2n1,2.44,1.02,-2.55
CN(Cc1ccccc1)C(=O)CSc1nnc2c3cc(-c4ccccc4)nn3ccn12,-0.25,2.03,-6.97
CCOC(=O)c1ccc(NC(=O)Cn2nc3c4cc(-c5ccc(C)c(C)c5)nn4ccn3c2=O)cc1,1.25,1.14,-10.15
Cc1ccc(-c2ccc3nn(Cc4cccc(Br)c4)c(=O)n3n2)cc1C,14.87,0.19,-18.95
Cc1ccc(-c2ccc3nn(Cc4cc(F)cc(F)c4)c(=O)n3n2)cc1C,3.15,0.47,-8.58
COc1cccc(-n2ccn3c(-c4ccc([N+](=O)[O-])cc4)nnc3c2=O)c1,6.14,1.66,-18.73
Cc1ccc(CNC(=O)Cn2nc3c(SC4CCCCC4)nccn3c2=O)cc1,14.28,-1.05,-11.99
Cc1ccc(-c2noc(Cn3nc4ccc(-c5ccccc5)nn4c3=O)n2)cc1,1.24,8.52,-15.81
CC(C)NC(=O)CCn1c(=O)c2ccccc2n2c(=O)n(CC#N)nc12,10.9,0.91,-13.64
COc1ccc(-c2cc3c4nnc(CCC(=O)NCc5ccccc5Cl)n4ccn3n2)cc1,3.58,1.3,-11.66
COc1cccc(-n2ccn3c(SCC#N)nnc3c2=O)c1,2.74,3.51,-7.4
Cc1ccc(NC(=O)Cn2nc3c(Sc4ccccc4)nccn3c2=O)c(Br)c1,0.72,22.67,-9.68
Cc1cc(C)c(NC(=O)Cn2nc3c(Sc4ccccc4)nccn3c2=O)c(C)c1,-3.36,5.92,-6.18
COC(=O)c1cccc(NC(=O)Cn2nc3c(N4CCC(C)CC4)nccn3c2=O)c1,5.33,2.15,-12.99
